Growth data for 40 compounds are collected here from PubChem BioAssay (NCI).

SMILES strings stand for the structures. This is part of a sample that, as a whole, favours compounds with a hit. Of some 83,000 tested, about 20% had one in any assay.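 Values shown are percent growth following 48 h exposure of cells in 96-well plates to a single concentration of compound; below 10 was considered active.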 Unmarked numbers belong to inactive results. Active and inactive are the calls of the source.

The test system of the assay is SN12C renal. The experiment in a line: NCI-60 one-dose screen, 48 h (100 = growth as untreated, 0 = no growth, -100 = all killed). Conditions: 10 µM unless noted. As for the experimental part: Growth inhibition of the SN12C human tumor cell line is measured as a screen for anti-cancer activity. Cells are grown in 96 well plates and exposed to the test compound for 48 hours. Compounds are tested at a single concentration, which is 10^-5 M for most compounds. The reported endpoint is percent growth (GI% or GIPRCNT), where numbers from 0 - 100% represent growth inhibition, and numbers from -100% - 0 represent cell death. For example, a value of 40 represents 60% growth inhibition. A value of 0 means no net growth occurred over the course of the experiment. A value of -40 indicates 40% of cells at the beginning of the experiment died by the end of the experiment. A value of -100 means all cells are dead at the end of the experiment.
NCI-60 Human Tumor Cell Lines Screen was performed using the standard one-dose NCI protocol, which is described in more detail at https://dtp.cancer.gov/discovery_development/nci-60/default.htm.
Compounds with GIPRCNT values below 10 were considered active. Activity score was based on GIPRCNT using the following formula: […]
Score is 0 for GIPRCNT values of 100 or above, 50 for GIPRCNT values of 0, and 100 for GIPRCNT values of -100.
On to `Cn1cc(-c2cc3nc(-c4cn(C)c5ncc(Br)cc45)cc(N)n3n2)c2ccccc21`, for which the growth is -82.2% (active).

As for `CCCSc1nc(Nc2ccc(S(N)(=O)=O)cc2)c(C#N)c(-c2cc(OC)c(OC)c(OC)c2)n1`, the growth is 20.4%.

Consider `COc1cc2c(c(OC)c1OC)C(=O)CC(c1cccc(NC(=O)c3cc(NC(=O)[C@@H](N)CO)ccc3C)c1)O2` (stereo not given in full), for which the growth is 102%.

Turning to `CC(C)c1sc(NC(=O)c2cc(NC(=O)c3cc(NC(=O)c4nccn4C)cn3C)cn2C)nc1C(=O)NCCCN(C)C`, the growth is 85.7%.

`N/C(=N\N=C\c1ccc([N+](=O)[O-])cc1)c1c(N)nc(=S)[nH]c1-c1ccc(Cl)cc1Cl`: the growth was 96.1%.

For the compound `COc1cc(C2CC(c3cc(OC)c(OC)c(OC)c3)=NN2C(C)=O)ccc1OCc1ccc(F)cc1` (stereo not given), the growth was 53.9%.

For the compound `CCCCn1c(O)c(N=Nc2nc(-c3cc4ccccc4oc3=O)cs2)c2cc(Br)ccc21`, the growth is 101%.

Take `NS(=O)(=O)c1ccc(N=Nc2c(O)n(CC(=O)Nc3ccccc3Cl)c3ccccc23)cc1`: the growth was 27.6%.

`CC(=O)OCC1OC(OC2C(COC(C)=O)OC(n3cc(COc4ccc5ccc(=O)oc5c4)nn3)C(OC(C)=O)C2OC(C)=O)C(OC(C)=O)C(OC(C)=O)C1OC(C)=O` (stereo not given): the growth was 98.3%.

For `O=C(CSc1nc2ccccc2c(=O)[nH]1)NCCN1CCCCC1`, the growth is 96.4%.

Consider `COc1ccc2[nH]cc(-c3nc(N)nnc3-c3cn(C)c4ncccc34)c2c1`, for which the growth was 59.6%.

For `COc1ccc2[nH]c(=O)c(CSc3nccc(-c4ccc(OC)c(OC)c4)n3)cc2c1`, the growth is 33.6%.

In the case of `Nc1n[nH]c2cccc(C#Cc3cccc(NC(=O)c4cccc(Cl)c4)c3)c12`, the growth is 28.5%.

For `COCOc1cc2c(=O)c(C)c(C(=O)N[C@@H](Cc3ccccc3)C(O)C(=O)NCc3ccccc3)oc2cc1OC` (stereo not given in full), the growth was 42.7%.

Regarding `CC1(C)CC[C@]2(C(=O)O)CC[C@]3(C)C(=CCC4[C@@]5(C)C[C@@H](O)[C@@H]6OC(c7ccccc7F)OC[C@@]6(C)C5CC[C@]43C)C2C1` (stereo not given in full), the growth was 3.09% (active).

`C=C1CC[C@@H]2[C@]3(C)COC(c4cn[nH]c4-c4cccc(Cl)c4)O[C@@H]3CC[C@@]2(C)[C@@H]1C/C=C1/C(=O)OCC1O` (stereo not given in full): the growth is -69.6% (active).

For the compound `CCOc1ccc(C(=O)NC(=S)Nc2ccc(S(N)(=O)=O)cc2)cc1`, the growth is 100% [100 µM].

For `Cn1cc(-c2cc3nc(-c4c[nH]c5ccc(Br)cc45)cc(N)n3n2)c2ccccc21`, the growth is -73% (active).

For the compound `COc1ccc2[nH]c(O)c(N=NC(=O)Cn3c(-c4ccccc4)nc4cc(C)ccc43)c2c1`, the growth is -73.7% (active).

With `N#Cc1c(-c2cccc(Cl)c2Cl)cc(-c2c[nH]c3ccccc23)[nH]c1=O`, the growth was 53.6%.

Take `Cn1cc(-c2cc(N)n3nc(-c4cn(C)c5ccccc45)cc3n2)c2cc(Cl)ccc21`: the growth was -53.9% (active).

Regarding `COc1ccc(/C=C/c2nc3ccccc3c(=O)n2CC(=O)Nc2ccc(Cl)cc2)cc1`, the growth was 55.3%.

For `O=C(Nc1cccc(-n2cnc3cc(-c4ccc(O)cc4)ccc32)c1)C1CC1`, the growth is 24.9%.

As to `COc1c(F)ccc(C(=O)Nc2ccc3nc(NC(=O)C4CCCN(S(=O)(=O)C5CC5)C4)sc3c2)c1F` (stereo not given), the growth is 65%.

On to `COc1ccc(NC(=O)c2sc3nc(C(C)C)ccc3c2N)cc1`, for which the growth is 74.1%.

With `COc1ccc2cc([C@H](C)C(=O)N/N=C/c3ccc(Br)cc3)ccc2c1`, the growth is 97.2%.

Regarding `O=C(O)Cn1c(O)c(/C=C2/C=c3cc4c(cc3=NC2=O)OCCO4)sc1=S`, the growth is 97.5%.

For the compound `C#CCOc1ccc(/C=N/Nc2nc(-c3ccc(F)cc3)cs2)cc1OC`, the growth is 68.9%.

Regarding `NS(=O)(=O)c1ccc(CCNC(=O)CSc2ccc(-c3ccc(Br)cc3)nn2)cc1`, the growth is 80.7%.

Take `Clc1cccc(Cl)c1/C=C/c1cc(/C=C/c2ccc(Br)cc2)c2ccccc2n1`: the growth was 93.2%.

For the compound `COc1cc2oc(-c3cccc(C(=O)Nc4cccc([N+](=O)[O-])c4)c3)cc(=O)c2c(OC)c1OC`, the growth was 25.8%.

With `N#Cc1ccc(/C=N/NC(=O)c2[nH]c3ccc(Br)cc3c2-c2ccccc2)o1`, the growth is 5.87% (active).

Take `Cn1cc(-c2cc(N)n3nc(-c4c[nH]c5ccccc45)cc3n2)c2cccnc21`: the growth is 12.4%.

`C[C@H](Nc1nc(NCCc2ccccc2)nc2ccccc12)c1ccccc1`: the growth is -94.6% (active).

On to `CCOC(=O)C1=C(N)N(c2ccccc2)C2=C(C(=O)CC(C)(C)C2)C1c1ccc([N+](=O)[O-])cc1` (stereo not given), for which the growth is 98.4%.

As to `O=c1oc2ccccc2cc1-c1csc(N=Nc2c(O)[nH]c3ccc(Cl)cc23)n1`, the growth was 97.9%.

Consider `CN(C)CCn1c2ccccc2c2nc3cc4ccccc4cc3nc21`, for which the growth was 32.3%.

For `O=C(N=Nc1c(O)[nH]c2ccc([N+](=O)[O-])cc12)c1ccc2nc(-c3ccccc3)[nH]c2c1`, the growth is 49.5%.

With `COc1ccc(-c2nnc3ccc(N/N=C/c4ccc(O)cc4)nn23)cc1`, the growth was 42.3%.

As for `C=CC(=O)Nc1ccc(C)c(Oc2ccc(Cl)cc2)c1`, the growth was 45.3%.
